# Values without a mark were called inactive.
# Tested on: Vero E6 infected with SARS-CoV-2
# Experiment: inhibition of SARS-CoV-2 cytopathic effect; higher = more antiviral protection, active = above 15
# Details: 100 nM; 48 h
row,Compound,inhibition of SARS-CoV-2 cytopathic effect [%]
1,Cc1ccc(C(=O)c2ccc(CC(=O)O)n2C)cc1 [tolmetin],-1.05
2,COc1cccc(-c2cc(=O)c3ccccc3o2)c1N,-0.32
3,CC(=O)O[C@]1(C(C)=O)CC[C@H]2[C@@H]3C=C(C)C4=CC(=O)CC[C@@H]4[C@H]3CC[C@@]21C [nomegestrol-acetate],0.03
4,O=C1CN(/N=C/c2ccc([N+](=O)[O-])o2)C(=O)N1 [nitrofurantoin],0.43
5,COc1cc2nccc(Oc3ccc(NC(=O)Nc4ccc(F)cc4F)c(F)c3)c2cc1OC,4.46
6,CS(=O)(=O)N(Cc1ccco1)C[C@@H](O)Cn1c2ccccc2c2ccccc21,-0.72
7,C/C=C1\[C@H]2C=C(C)C[C@]1(N)c1ccc(=O)[nH]c1C2 [(-)-Huperzine A],0.96
8,CC(=O)N(O)C/C=C/c1cccc(Oc2ccccc2)c1,1.66
9,CCOC1O[C@H]([C@@H](COCc2ccccc2)OCc2ccccc2)[C@H](OCc2ccccc2)[C@H]1O (stereo not given in full) [tribenoside],-0.86
10,CCS(=O)(=O)N1CCN(c2ccc(Nc3ncc(C(N)=O)c(NC4CC4)n3)cc2)CC1,-2.24
11,Cc1ccc(-c2ncc[nH]2)cc1NC(=O)c1ccc(OCc2ccccn2)cc1,-2.09
12,C[C@]12CC[C@H](O)CC1=CC[C@@H]1[C@@H]2CC[C@]2(C)C(c3cccnc3)=CC[C@@H]12 [Abiraterone (CB-7598)],3.28
13,CC(C)(C)c1ccc(O)cc1 [4-tert-butylphenol],-1.66
14,CC(=O)OCC(=O)[C@@]1(O)CC[C@H]2[C@@H]3CCC4=CC(=O)CC[C@]4(C)[C@H]3C(=O)C[C@@]21C [cortisone-acetate],-1.03
15,O=C1OC(OC(=O)c2cccnc2Nc2cccc(C(F)(F)F)c2)c2ccccc21 (stereo not given) [talniflumate],-2.09
16,N#Cc1ccc(N(Cc2ccc(Br)cc2)n2cnnc2)cc1,3.36
17,NC(=S)N/N=C/c1coc2ccccc2c1=O.[Cl][Cu][Cl],1.98
18,Cc1nc(C#Cc2ccnc(Cl)c2)c(C)n1-c1ccc(F)cc1 [basimglurant],-2.56
19,CCCCC(=O)O[C@H]1CC[C@H]2[C@@H]3CCc4cc(O)ccc4[C@H]3CC[C@]12C,-1.48
20,C[N+](C)(C)CCOC(=O)CCC(=O)OCC[N+](C)(C)C [succinylcholine-chloride],-2.35

row,Compound,inhibition of SARS-CoV-2 cytopathic effect [%]
1,Cc1cc(C)cc(OCC2CNC(=O)O2)c1 (stereo not given) [metaxalone],-1.26
2,CC(C(=O)O)c1ccc(C(=O)c2cccs2)cc1 (stereo not given) [suprofen],-0.86
3,Cc1cccc(C)c1NC1=NCCCS1 [xylazine],1.06
4,CC1=C(C(=O)O)N2C(=O)[C@@H](NC(=O)[C@H](N)c3ccc(O)cc3)[C@H]2SC1 [cefadroxil],1.01
5,N=C(NCc1ccc(Cl)cc1)SCCCc1c[nH]cn1 [clobenpropit],1.78
6,N#Cc1ccccc1-c1cc(-c2ccccn2)cn(-c2ccccc2)c1=O [Perampanel],4.1
7,C/C(=C\c1csc(C)n1)[C@@H]1C[C@@H]2O[C@]2(C)CCC[C@H](C)[C@H](O)[C@@H](C)C(=O)C(C)(C)[C@@H](O)CC(=O)N1 [ixabepilone],-5.48
8,COc1ccc2c(Oc3ccc(NC(=O)c4c(C)n(CC(C)(C)O)n(-c5ccccc5)c4=O)nc3)ccnc2c1,-0.28
9,COC(=O)C1=CCCN(C)C1 [arecoline],-1.54
10,COc1cc([S+](C)[O-])ccc1-c1nc2cccnc2[nH]1 (stereo not given) [sulmazole],0.23
11,O=C(O)CCN(O)C(=O)CCCCCCCCC1CC1,1.09
12,N=C1N[C@H]2[C@H](CS[C@H]2CCCCC(=O)O)N1 [2-iminobiotin],-1.14
13,Cc1cc(O)ccc1Cl [chlorocresol],1.47
14,CC(C)(Oc1ccc(CCNC(=O)c2ccc(Cl)cc2)cc1)C(=O)O [bezafibrate],-1.38
15,O=C(O)C1=CCNCC1 [isoguvacine],0.98
16,Cc1ccnc(NS(=O)(=O)c2ccc(N)cc2)n1 [sulfamerazine],-1.58
17,O=C1C=CC(=O)C2=C1C1c3ccccc3C2c2ccccc21,-0.03
18,CCOC(=O)Nc1cc(-c2ccc(C)c(NS(C)(=O)=O)c2)nn2c(C)nnc12 [bromosporine],-0.65
19,CC(C)(Cc1ccc2ccccc2c1)NC[C@@H](O)COc1cccc(Cl)c1C#N,0.1
20,O=C(NCCCCCCNC(=O)ON=C1CCCCC1)ON=C1CCCCC1,1.93

# Source: the supplement of paper PMC13380429
